RECQ1 helicase: inhibitors of human RECQ1 DNA helicase; RECQ1 DNA unwinding, red fluorescence kinetic read; Potency, µM (series often up to 57.3 µM), actives largely listed as inhibitors; actives 0.54% (n = 240,000); note: nearly all actives have a fitted effect of over 30% in size
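RECQ1T1 50 nM; forked duplex (20 bp + 30-nt ss tails) 200 nM, ATP 2 mM final; pH 8.0, 2 mM MgCl2, 2.5 ug/ml poly(dI-dC); 15 min compound preincubation; discontinuous kinetic read over 2 h at RT.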
APE1 inh-1: APE1 (human) endonuclease inhibition. P27695. recombinant APE1, TAMRA/BHQ-2 abasic DNA cleavage fluorescence. Potency, µM (highest dose often 65.8 µM), most hits filed as inhibitors. actives 0.35% (n = 350,000); note: nearly all actives have a fitted effect of over 55% in size
Target sequence (P27695 whole entry, looked up): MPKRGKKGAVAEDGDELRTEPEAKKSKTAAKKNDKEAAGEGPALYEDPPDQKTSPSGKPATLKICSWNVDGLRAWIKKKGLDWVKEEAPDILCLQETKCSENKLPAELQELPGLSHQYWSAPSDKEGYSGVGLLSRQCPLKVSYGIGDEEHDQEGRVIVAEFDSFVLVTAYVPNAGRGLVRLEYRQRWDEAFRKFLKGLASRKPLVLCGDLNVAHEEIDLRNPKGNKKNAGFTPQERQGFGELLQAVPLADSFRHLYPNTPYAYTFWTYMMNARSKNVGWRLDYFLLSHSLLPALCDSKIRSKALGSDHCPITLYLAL
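Kinetic fluorescence read (525 ex/598 em nm, three reads 60 s apart) of AP-site incision; signal = third minus first read. Enzyme 0.75 nM, dual-labelled THF duplex 50 nM, compound preincubation 15 min RT.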
BLM inh: blocks DNA unwinding by human BLM helicase; actives 0.2% (n = 350,000); Potency, µM (highest dose often 56.1 µM), usual class: inhibitors; P54132; recombinant BLM DNA unwinding, fluorescence dequenching; AID 2528; note: nearly all actives have a fitted effect of over 35% in size
TDP1 inh: inhibitors of human tyrosyl-DNA phosphodiesterase TDP1. Q9NUW8. recombinant TDP1, AlphaScreen DNA substrate cleavage. Potency, µM (doses to about 130 µM), most hits filed as inhibitors. actives 0.28% (n = 350,000); note: nearly all actives have a fitted effect of over 40% in size
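AlphaScreen read-out: signal falls as enzyme removes the 3' tyrosine-FITC from a 5'-biotinylated DNA oligo (15 nM, 5 min, RT). Enzyme was E. coli-made recombinant Tdp1 at 1 nM, exposed to compound for 15 min beforehand; beads 10 ug/ml, 10 min.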
GCN5L2 inh: blocks human GCN5L2 histone acetyltransferase. GCN5L2 HAT assay, ThioGlo1 CoA-SH fluorescence. Potency, µM (top dose mostly 58.9 µM), hits mostly inhibitors. actives 0.21% (n = 390,000). AID 504327
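GCN5L2 (20 nM) in 50mM HEPES pH 7.5, 0.1mM EDTA, 0.01% Tween-20 preincubated 15 min with compounds at room temperature. Reaction started with H3(1-25) 75uM, acetyl-CoA 70uM, ThioGlo1 50uM; CoA-thiol fluorescence (Ex340/Em540) read at 0 and 20 min.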
JMJD2E inh: JMJD2E (human) inhibition; actives 1.6% (n = 230,000); JMJD2E catalytic domain, FDH-coupled NADH fluorescence (FDH is formaldehyde dehydrogenase); Potency, µM (highest dose often 57.1 µM), most hits filed as inhibitors; AID 2147; active = well fitted inhibition curve with a large enough effect, not every such curve was filed as active; inconclusive = small, poorly fitted or top-dose-only effect, or another doubt; inactive = no such curve, though single readings can be large or run the other way; note: nearly all actives have a fitted effect of over 50% in size
Target sequence (B2RXH2 1-337 limits assumed): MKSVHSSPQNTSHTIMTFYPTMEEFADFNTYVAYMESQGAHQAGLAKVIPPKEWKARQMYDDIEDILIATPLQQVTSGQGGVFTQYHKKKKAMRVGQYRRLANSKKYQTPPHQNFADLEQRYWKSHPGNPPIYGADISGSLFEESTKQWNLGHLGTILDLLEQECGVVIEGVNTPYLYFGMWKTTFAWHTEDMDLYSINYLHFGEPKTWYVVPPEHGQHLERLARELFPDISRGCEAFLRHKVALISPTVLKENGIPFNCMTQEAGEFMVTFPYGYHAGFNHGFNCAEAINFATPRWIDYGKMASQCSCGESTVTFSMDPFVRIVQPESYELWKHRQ
APE1 dye cs: counter-screen for APE1 inhibitors: DNA dye displacement; Potency, µM (titrated, usually from 28.5 µM), hits mostly inhibitors; actives 7% (n = 480); DNA fluorescent dye displacement counterscreen, fluorescence; shares compounds with APE1 inh-1; AID 2564;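 note: loss of thiazole orange fluorescence as the dye is displaced from duplex DNA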
Endo IV inh: Endo IV (E. coli) inhibition counter-screen | E. coli Endo IV, fluorogenic AP-site DNA cleavage | Potency, µM (top dose mostly 27.1 µM), usual class: inhibitors | shares compounds with APE1 inh-1 | AID 2565 | actives 4% (n = 560)
APE1 inh-2: confirmation of inhibitors of human APE1 endonuclease; Potency, µM (series often up to 57.1 µM), most hits filed as inhibitors; actives 44% (n = 750); AID 2572; purified APE1, fluorogenic abasic-site DNA cleavage; shares compounds with APE1 inh-1; note: nearly all actives have a fitted effect of over 30% in size
APE1 FP inh: compounds that displace a DNA probe from human APE1; shares compounds with APE1 inh-1; actives 7% (n = 480); APE1 binding to TAMRA-labelled double-stranded DNA, fluorescence polarization displacement; Potency, µM (doses to about 28.5 µM), hits mostly inhibitors; AID 2573
A number is an active result; – = inactive; ? = inconclusive; · = no result given; [ ] = remark or other dose. Many of the other results were omitted from the sample, so hits are more common in it than they were. Unless noted, calls come from the whole dose curve; as a rule, active = well fitted curve in the direction sought with a large enough effect; inconclusive = small, poorly fitted or top-dose-only effect, or another doubt; inactive = no such curve, though single readings can be large; an effect the other way counts as inactive or inconclusive.

SMILES	RECQ1 helicase	APE1 inh-1	BLM inh	TDP1 inh	GCN5L2 inh	JMJD2E inh	APE1 dye cs	Endo IV inh	APE1 inh-2	APE1 FP inh
CS(=O)(=O)N1Cc2ccccc2CC1C(=O)OCC(=O)Nc1ccc2ccccc2c1 (stereo unspecified)	–	?	–	–	–	–	?	?	?	?
Cc1ccccc1-c1cncnc1Nc1ccccc1	–	–	–	·	–	·	·	·	·	·
Cc1cc(C2(c3cc(C)c(O)cc3C)OS(=O)(=O)c3ccccc32)c(C)cc1O	–	–	·	–	·	·	·	·	·	·
Cc1ccc(CSc2nnc(SCC(=O)N/N=C/c3c[nH]c4ccccc34)s2)cc1	?	–	–	6.3µM	–	–	·	·	–	·
CC(C)(C)n1ncc2c(=O)n(Cc3ccc(F)c(F)c3F)cnc21	·	–	·	·	·	·	·	·	·	·
COC(=O)c1ccc(N2NC(=O)/C(=C/c3ccc(-c4ccc(Cl)c(C(=O)O)c4)o3)C2=O)cc1	?	25.1µM	–	·	–	–	6.31µM	–	?	–
Fc1ccc(N2N=C(c3cccs3)CC2c2ccccc2)cc1 (stereo unspecified)	–	–	–	12.6µM	–	?	·	·	–	·
O=c1c(OC2OC(CO)C(O)C(O)C2OC2OC(CO)C(O)C(O)C2OC2OC(CO)C(O)C(O)C2O)c(-c2ccc(O)c(O)c2)oc2cc(O)cc(O)c12 (stereo unspecified)	–	?	–	·	–	14.1µM	–	–	10µM	?
Cc1ccc(C(=O)O)cc1-c1ccc(/C=C2/NC(=O)N(c3ccccc3)C2=O)o1	18µM	11µM	–	1.6µM	–	?	–	–	?	–
Cc1cc(Nc2ccccc2)nc(-c2ccccc2O)n1	–	–	–	–	–	?	·	·	·	·
O=C(c1ccc2nc(-c3ccco3)c(-c3ccco3)nc2c1)N1CCN(c2ncccn2)CC1	–	?	?	·	–	?	?	–	?	–
O=C(CSc1nnc(COc2ccccc2Cl)o1)NC(=O)NCc1ccco1	–	11.2µM	–	–	–	–	?	–	14.1µM	–
Cc1ccc(S(=O)(=O)N2CCCCC2)cc1C(=O)Nc1ccc(S(=O)(=O)Nc2ncccn2)cc1	?	?	–	31.6µM	–	–	·	·	?	·
C=C1[C@@H]2CC[C@@H](C2)C1(C)C	·	–	·	·	·	·	·	·	·	·
OCCN(Cc1ccccc1)Cc1ccccc1Cl	–	–	–	?	–	?	·	·	·	·
O=C(CC1C(=O)N(c2ccc(F)cc2)C(=O)N1Cc1ccc2c(c1)OCO2)Nc1ccc(Cl)cc1 (stereo unspecified)	·	·	–	–	–	·	·	·	·	·
NC(=O)c1ccc2c(=O)n3c(-c4cc(Cl)c(N)c(Cl)c4)csc3nc2c1	?	–	–	79.4µM	–	?	·	·	–	·
Clc1ccccc1-c1nc(NCc2cccs2)c2ccccc2n1	–	7.94µM	–	·	?	·	?	–	15.8µM	–
COc1ccc(OC)c(C2=Nn3c(nnc3-c3cc(OC)ccc3OC)SC2)c1	–	–	–	–	·	·	·	·	·	·
OCCN(Cc1ccccc1)Cc1cccc(Cl)c1Cl	–	–	–	16µM	–	?	·	·	?	·
N#CN1CCC(NS(=O)(=O)c2cccc(C(F)(F)F)c2)CC1	·	·	·	–	·	·	·	·	·	·
COc1ccccc1C1NC(c2ccc3c(c2)OCO3)=CC(c2ccccc2O)N1 (stereo unspecified)	·	·	·	–	·	·	·	·	·	·
CC(=O)OCC(CO)OC(C)=O (stereo unspecified) (tested in a mixture with another compound)	–	–	–	–	–	·	·	·	·	·
COc1ccc(-c2nc3n(n2)C(=O)CC(c2ccco2)S3)cc1 (stereo unspecified)	–	?	–	–	–	–	–	–	?	–
CCOC(=O)c1sc2nc3c(SCCC(=O)O)cc(C(=O)c4cc(OC)ccc4O)cn3c(=O)c2c1C	?	1.58µM	?	·	–	?	?	–	2.24µM	?
SMILES	RECQ1 helicase	APE1 inh-1	BLM inh	TDP1 inh	GCN5L2 inh	JMJD2E inh	APE1 dye cs	Endo IV inh	APE1 inh-2	APE1 FP inh
COc1cc(/C=C(\C#N)C(=O)c2ccc(O)c(O)c2)cc(I)c1O	0.891µM	5.97µM	·	–	–	10µM	·	–	?	·
O=C(Nc1ccc(N2CCOCC2)cc1)c1ccc2nc(-c3ccco3)c(-c3ccco3)nc2c1	–	–	–	–	–	–	·	·	·	·
COc1c(O)cc2oc(-c3ccc(O)cc3)cc(=O)c2c1O	–	?	–	–	–	–	·	·	·	·
CCCCC[C@H](O)C/C=C1/C(=O)C=C[C@@H]1C/C=C\CCCC(=O)O	–	–	–	–	–	–	·	·	·	·
COc1ccc2c(c1)C(=O)[C@H](OC(=O)NCc1ccc3c(c1)OCO3)[C@@H](c1ccc(OC)c(Br)c1)O2	–	–	–	–	·	–	·	·	·	·
COC(=O)c1ccccc1O	–	–	–	–	–	·	·	·	·	·
Nc1ccn([C@@H]2O[C@H](CO)[C@@H](O)C2O)c(=O)n1 (stereo partly specified)	–	–	–	–	–	–	–	–	–	–
O=C(O)C1Cc2ccccc2CN1C(=O)COc1ccc(Br)cc1 (stereo unspecified)	–	–	–	22µM	–	–	·	·	–	·
COC(=O)C1=C(C)N(Cc2ccccc2)C2=C(C(=O)c3ccccc3)C(c3ccccc3)[C@@](O)(C(=O)OC)C(=O)N2C1c1ccccc1 (stereo partly specified)	–[11.5 µM]	–[12.4 µM]	–[12.4 µM]	–[21 µM]	·	·	·	·	·	·
Cc1cc(C(=O)N/N=C/c2ccc(O)c(O)c2O)c(C)n1-c1ccccc1	–	4.47µM	–	–	?	–	–	–	?	–
O=C(O)c1ccc(-c2ccc(/C=C3\NC(=O)N(Cc4ccc(Cl)cc4)C3=O)o2)cc1	–	–	–	13µM	–	?	·	·	?	·
Cc1ccc(/C=C2\SC(=S)N(c3cccnc3)C2=O)o1	?	16µM	–	·	–	11µM	?	–	–	–
CC(C)(C)NC(=O)NC(=O)CSc1nnc(COc2ccccc2Cl)o1	–	–	–	–	–	–	·	·	·	·

Assay outcomes as filed in PubChem BioAssay.
